Records with an inconclusive call do not appear. Unless noted, the call rests on the fitted dose curve; in most records, active means well fitted curve in either direction with a large enough effect (not every such curve was filed as active); inconclusive means small, poorly fitted or top-dose-only effect, or another doubt; inactive means flat fitted curve, though single readings scatter.
Columns and labels:
[1] = AP1 Signaling Pathway (AID 357); details: ME-180 AP-1-bla reporter, EGF-induced, beta-lactamase ratio, 5 h; at 17.2 µM (top of the series) unless noted;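 further: ME-180 reporter cells stimulated with EGF at its EC50 level; on the % scale 0 is the no-effect control and ±100 the full control effect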
Outline: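 Titration-series screen for positive or negative modulators of EC50 EGF-induced signaling in ME-180 cells carrying an AP-1-driven beta-lactamase reporter. After 5 hours at 37 degrees Celsius, CCF4 460nm/530nm emission ratio gave %Activity; AC50 values derived.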

[2] = NFAT Signaling Pathway (AID 444); details: Jurkat NFAT-bla M1, carbachol, beta-lactamase ratio, 5 h; at 17.2 µM (top of the series) unless noted;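 further: carbachol stimulus at about its EC50 of 1 µM final; on the % scale 0 is the no-effect control and ±100 the full control effect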
Outline: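 Read-out: CCF4 FRET ratio (460 nm/530 nm) after 1 h RT dye loading, used for %activity and AC50 from titration series. Cells: Jurkat NFAT-β-lactamase/M1 line, treated with compound plus 1 uM carbachol for 5 h, 37 °C.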

[3] = Stat Signaling Pathway (AID 446); details: ME-180 SIE beta-lactamase reporter, IL-6 stimulated, 5 h; at 17.2 µM (top of the series) unless noted;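 further: ME-180 cervical cancer cells given 40 pM IL-6 alongside compound; SIE-controlled beta-lactamase reporter measured as 460/530 nm FRET emission ratio; on the % scale 0 is the no-effect control and ±100 the full control effect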
Outline: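 ME-180 SIE-bla cells; overnight plating; cpd + IL-6 40 pM, 5 h, 37 C; LiveBLAzer 2.5 h RT; 460/530 nm emission ratio. Normalized to 300 pM IL-6 and 125 nM JAK inhibitor controls.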

[4] = target: Glucocorticoid receptor (Homo sapiens) (UniProt P04150); test: GR-GFP Redistribution (AID 450;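 active means compounds whose dose series gives a full or clear partial fitted curve of increased nuclear translocation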; further: potency means the concentration at half of the fitted maximal effect)
Glucocorticoid receptor (Homo sapiens), sequence (P04150 whole entry, looked up): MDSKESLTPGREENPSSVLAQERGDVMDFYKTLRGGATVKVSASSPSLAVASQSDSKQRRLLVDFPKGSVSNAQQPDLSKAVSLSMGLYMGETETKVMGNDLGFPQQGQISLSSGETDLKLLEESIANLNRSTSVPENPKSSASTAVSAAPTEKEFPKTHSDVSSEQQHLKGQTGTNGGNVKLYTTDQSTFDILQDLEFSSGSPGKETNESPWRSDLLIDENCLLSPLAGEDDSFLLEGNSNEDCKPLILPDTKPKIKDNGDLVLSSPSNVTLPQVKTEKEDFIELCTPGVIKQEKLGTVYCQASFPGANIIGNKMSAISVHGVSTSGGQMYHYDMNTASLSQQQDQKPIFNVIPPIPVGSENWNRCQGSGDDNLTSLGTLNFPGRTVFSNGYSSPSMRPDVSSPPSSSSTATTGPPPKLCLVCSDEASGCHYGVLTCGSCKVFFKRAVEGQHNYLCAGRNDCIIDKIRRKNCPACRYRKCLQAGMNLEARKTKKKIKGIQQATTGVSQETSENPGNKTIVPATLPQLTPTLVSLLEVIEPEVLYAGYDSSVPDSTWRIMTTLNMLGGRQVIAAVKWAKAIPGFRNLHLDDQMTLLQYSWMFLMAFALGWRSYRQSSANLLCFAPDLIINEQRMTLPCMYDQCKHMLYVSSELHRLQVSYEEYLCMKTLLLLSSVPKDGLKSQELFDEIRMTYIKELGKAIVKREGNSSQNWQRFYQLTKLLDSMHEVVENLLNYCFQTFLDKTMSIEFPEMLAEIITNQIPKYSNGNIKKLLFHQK

Cc1cc(OCCN2CCOCC2)nc2ccccc12
inactive: activity change, negative = inhibition [1] -9.97% | activity change, negative = inhibition [2] 23.5% | activity, negative = inhibition [3] 1.79% | Potency [4] > 20.6 µM

N#CCCN(CCC#N)c1nnc(-c2ccccc2)s1
inactive: activity change, negative = inhibition [1] 8.96% | activity change, negative = inhibition [2] -5.89% | activity, negative = inhibition [3] 1.66% | Potency [4] > 20.6 µM

Nc1nnc(CC2=CCCCC2)s1
inactive: activity change, negative = inhibition [1] 1.59% | activity change, negative = inhibition [2] -3.51% | activity, negative = inhibition [3] 3.57% | Potency [4] > 20.6 µM

CCN(CC)CCCN1C(=O)C(=O)/C(=C(/O)c2ccc(C)cc2)C1c1ccccn1 (centres undefined)
inactive: activity change, negative = inhibition [1] 3.29% | activity change, negative = inhibition [2] 10.1% | activity, negative = inhibition [3] 4.05% | Potency [4] > 20.6 µM

COc1ccc(OCC(=O)N2CCN(C(=O)c3cccc4ccccc34)CC2)cc1
inactive: activity change, negative = inhibition [1] -4.98% | activity change, negative = inhibition [2] 5.36% | activity, negative = inhibition [3] -1.16% | Potency [4] > 20.6 µM

Cc1c(C(=O)O)c(=S)sn1CCOc1ccccc1
inactive: activity change, negative = inhibition [1] -0.1% | activity change, negative = inhibition [2] 10.4% | activity, negative = inhibition [3] 5.37% | Potency [4] > 20.6 µM

COc1cccc2c(=O)c(SC(F)(F)C(F)C(F)(F)F)c(C)[nH]c12 (centres undefined)
inactive: activity change, negative = inhibition [1] -13.4% | activity change, negative = inhibition [2] 4.93% | activity, negative = inhibition [3] 2.33% | Potency [4] > 20.6 µM

COCCCn1c2nc3ccccc3nc2c2c(=O)n(CC3CCCO3)cnc21 (centres undefined)
inactive: activity change, negative = inhibition [1] 0.107% | activity change, negative = inhibition [2] -12.4% | activity, negative = inhibition [3] -0.209% | Potency [4] > 20.6 µM

COc1ccc(N2C(=O)C3C(C2=O)C2C=CC3C23CC3)c(OC)c1 (centres undefined)
inactive: activity change, negative = inhibition [1] 16.2% | activity change, negative = inhibition [2] 5.04% | activity, negative = inhibition [3] 0.0769% | Potency [4] > 20.6 µM

Cc1nnc2n(-c3ccccc3)c(=O)c3c4c(sc3n12)COC(C(C)C)C4 (centres undefined)
inactive: activity change, negative = inhibition [1] -3.43% | activity change, negative = inhibition [2] -28.2% | activity, negative = inhibition [3] 4.52% | Potency [4] > 20.6 µM

O=S(=O)(c1ccc2ccccc2c1)N(CC(O)CN1CCOCC1)c1ccccc1 (centres undefined)
inactive: activity change, negative = inhibition [1] -11.7% | activity change, negative = inhibition [2] 4.35% | activity, negative = inhibition [3] -7.59% | Potency [4] > 20.6 µM

COc1ccc(C2C(C#N)=C(N)Oc3n[nH]c(C)c32)cc1CSc1ccccn1 (centres undefined)
inactive: activity change, negative = inhibition [1] -15.2% | activity change, negative = inhibition [2] 13.4% | activity, negative = inhibition [3] -27.9% | Potency [4] > 20.6 µM

CN(C)c1oc(-c2cccs2)nc1C#N
inactive: activity change, negative = inhibition [1] -7.44% | activity change, negative = inhibition [2] 8.47% | activity, negative = inhibition [3] 10.4% | Potency [4] > 20.6 µM

O=C(C1=C(O)C(=O)N(CCN2CCOCC2)C1c1cccnc1)c1cc2ccccc2o1 (centres undefined)
inactive: activity change, negative = inhibition [1] 8.94% | activity change, negative = inhibition [2] -4.55% | activity, negative = inhibition [3] 3.87% | Potency [4] > 20.6 µM

N#CCCn1cnc2c(=S)nc[nH]c21
inactive: activity change, negative = inhibition [1] 16.8% | activity change, negative = inhibition [2] 11.2% | activity, negative = inhibition [3] 11.6% | Potency [4] > 20.6 µM

COc1ccc(C2C(C#N)=C(N)Oc3cc(C)n(CCN4CCOCC4)c(=O)c32)cc1OC (centres undefined)
inactive: activity change, negative = inhibition [1] 0.457% | activity change, negative = inhibition [2] 24.9% | activity, negative = inhibition [3] 6.24% | Potency [4] > 20.6 µM

CCCNc1ncnc2c1cnn2-c1ccc(OC)cc1
inactive: activity change, negative = inhibition [1] -10.2% | activity change, negative = inhibition [2] 3.93% | activity, negative = inhibition [3] -8.63% | Potency [4] > 20.6 µM

Cn1ncc2nnn(-c3ccccc3)c(=O)c21
inactive: activity change, negative = inhibition [1] 3.86% | activity change, negative = inhibition [2] -4.96% | activity, negative = inhibition [3] 3.98% | Potency [4] > 20.6 µM

O=c1[nH]c(CN2CCCCC2)nc2c1C1(CCCCC1)Cc1ccccc1-2
inactive: activity change, negative = inhibition [1] 24.9% | activity change, negative = inhibition [2] 4.2% | activity, negative = inhibition [3] -5.46% | Potency [4] > 20.6 µM

CSc1sc(C(=O)O)c2c1C(=O)CCC2
inactive: activity change, negative = inhibition [1] 12.2% | activity change, negative = inhibition [2] -0.427% | activity, negative = inhibition [3] 3.35% | Potency [4] > 20.6 µM

Cc1nc(-c2coc3cc(OCC(=O)O)ccc3c2=O)cs1
inactive: activity change, negative = inhibition [1] 7.54% | activity change, negative = inhibition [2] -2.11% | activity, negative = inhibition [3] 3.59% | Potency [4] > 20.6 µM

O=C(NCCN1CCOCC1)c1ccc(=O)oc1
inactive: activity change, negative = inhibition [1] 4.3% | activity change, negative = inhibition [2] 8.89% | activity, negative = inhibition [3] 4.33% | Potency [4] > 20.6 µM

NC(=O)c1ccccc1OCCOCCOCCOc1ccccc1C(N)=O
inactive: activity change, negative = inhibition [1] -9.33% | activity change, negative = inhibition [2] -4.35% | activity, negative = inhibition [3] -0.51% | Potency [4] > 20.6 µM

Cc1ccccc1COc1ccc(/C(O)=C2/C(=O)C(=O)N(CCCn3ccnc3)C2c2ccco2)cc1 (centres undefined)
inactive: activity change, negative = inhibition [1] -11.1% | activity change, negative = inhibition [2] 10.8% | activity, negative = inhibition [3] 3.48% | Potency [4] > 20.6 µM

CCC(NC(=O)Nc1nccs1)(C(F)(F)F)C(F)(F)F
inactive: activity change, negative = inhibition [1] -2.44% | activity change, negative = inhibition [2] -12.7% | activity, negative = inhibition [3] -6.36% | Potency [4] > 20.6 µM

CC1(C(=O)CSc2nc3ccccc3[nH]2)CCC(=O)O1 (centres undefined)
inactive: activity change, negative = inhibition [1] 4.25% | activity change, negative = inhibition [2] 3.87% | activity, negative = inhibition [3] -2.98% | Potency [4] > 20.6 µM

Source: PubChem BioAssay (NCATS)
